Among the data in PubChem BioAssay (NCATS) are Potency values, retold here.

SMILES strings stand for the structures. Inconclusive results are not listed. Activity calls are given as the source filed them. Calls come from the whole dose curve; as a rule, active = well fitted cell-killing curve with a large enough effect; inconclusive = small, poorly fitted or top-dose-only effect, or effect the other way; inactive = no such curve, though single readings can be large or run the other way.
Potency is the fitted concentration of half-maximal effect.

The nature of the assay: Quantitative High-Throughput drug screen in 47 multiple myeloma cell lines against the NCATS MIPE library collection: XG1_PLB cell viability assay (AID 1919866). Note: nearly all actives have a fitted effect of over 35% in size. The following applies: CellTiter-Glo ATP, 48 h; series mostly up to 45.8 µM. An excerpt:
PI: Beverly A. Mock Ph.D.
Laboratory of Cancer Biology and Genetics,
Center for Cancer Research, National Cancer Institute,
National Institute of Health, Bethesda, Maryland
Drug resistance and disease progression are common in multiple myeloma (MM) patients, underscoring the need for new therapeutic combinations. […] We hypothesized that effective combinations would reduce MYC expression and enhance p16 activity. […] These preclinical data identify potentially useful drug combinations for evaluation in drug-resistant MM and reveal potential mechanisms of combined drug sensitivity.
Described herein is the primary MIPE qHTS used to cherrypick compounds. Validated compounds were then further tested for potential synergistic activiy.
[1] Peat TJ, Gaikwad SM, Dubois W, Gyabaah-Kessie N, Zhang S, Gorjifard S, Phyo Z, Andres M, Hughitt VK, Simpson RM, Miller MA, Girvin AT, Taylor A, Williams D, D'Antonio N, Zhang Y, Rajagopalan A, Flietner E, Wilson K, Zhang X, Shinn P, Klumpp-Thomas C, McKnight C, Itkin Z, Chen L, Kazandijian D, Zhang J, Michalowski AM, Simmons JK, Keats J, Thomas CJ, Mock BA. Drug combinations identified by high-throughput screening promote cell cycle transition and upregulate Smad pathways in myeloma. Cancer Lett. 2023 Aug 1;568:216284. doi: 10.1016/j.canlet.2023.216284. Epub 2023 Jun 24. PMID: 37356470; PMCID: PMC10408729.
SEQUENCE No. (e.g., 1, 2, 3, etc.); […] (e.g., Cells, Incubation, Reagent, etc.); VALUE and DESCRIPTION.
1; Cells; 5 uL; white, solid bottom 1536-well Greiner assay plate.
2; Compounds; 23 nL; Kalypsis pin tool (Wako USA) equipped with a 1536-well pin head to transfer to the assay plates.
3; Incubation; 48 hours; 37C incubation.
4; Reagent;5uL; CellTiter Glo (Promega).
5; Detector; 425V; Luminescence; Viewlux PerkinElmer.
NOTES (numbers refer to Sequence numbers above)
1. The cell-based screening methods employed in this study were like those previously published. Briefly, the corresponding myeloma cell lines were screened in 1,536-well plates with 500 cells, 5-uL per well for inhibition of cell viability (assessed by measuring ATP levels with CellTiterGlo).
2. NCATS MIPE 4.0 library of approved and investigational drugs were added using the Kalypsis pin tool. Wells treated with DMSO only for 100% viability and media only for 0% viability were used as controls.
3. The assay plates were covered and incubated for 48 hours in a 37C, 5% CO2 incubator with controlled humidity.
4. After 48 hours, CellTilter-GloTM luminescent substrate mix (Promega) reagent was added to the assay plate and plates we incubated for 5 min at room temperature.
5. Signal was measured as median relative luminescence units on a ViewLux (PerkinElmer) multiplate reader.
[1] Heske CM, Davis MI, Baumgart JT, Wilson K, Gormally MV, Chen L, Zhang X, Ceribelli M, Duveau DY, Guha R, Ferrer M, Arnaldez FI, Ji J, Tran HL, Zhang Y, Mendoza A, Helman LJ, Thomas CJ. Matrix Screen Identifies Synergistic Combination of PARP Inhibitors and Nicotinamide Phosphoribosyltransferase (NAMPT) Inhibitors in Ewing Sarcoma. Clin Cancer Res. 2017 Dec 1;23(23):7301-7311. doi: 10.1158/1078-0432.CCR-17-1121. Epub 2017 Sep 12. PMID: 28899971; PMCID: PMC6636827.
Turning to `COc1ccc(C(=O)CC2(O)C(=O)Nc3c(Cl)ccc(Cl)c32)cc1` (stereo not given), the Potency is 833 nM (active). For `Cc1cnc(Nc2ccc(F)cc2Cl)nc1-c1c[nH]c(C(=O)N[C@H](CO)c2cccc(Cl)c2)c1`, the Potency was 13200 nM (active).

Turning to `CN(C)c1nc(Cc2ccc(NC(=O)c3ccc4ccccc4c3)cc2)nc(Cl)c1CC(=O)O`, the Potency entry was “inactive”. The value for `COC(=O)[C@]12CCC(C)(C)C[C@@H]1[C@@H]1C(=O)C=C3[C@@]4(C)C=C(C#N)C(=O)C(C)(C)[C@@H]4CC[C@@]3(C)[C@]1(C)CC2` was 166 nM (active); that for `Cc1cc(Nc2ncnc3ccc(-c4ccc(CNCCS(C)(=O)=O)o4)cc23)ccc1Oc1ccn2ncnc2c1` was 6620 nM (active); that for `COc1cc(C(=O)NS(=O)(=O)c2ccccc2C)ccc1Cc1cn(C)c2ccc(NC(=O)OC3CCCC3)cc12` was 11800 nM (active).

In the case of `C[C@@H](Oc1cc(-c2cnn(C3CCNCC3)c2)cnc1N)c1c(Cl)ccc(F)c1Cl`, the Potency was 4690 nM (active). Next, `OCc1ccc(-c2ccc(-c3ccc(CO)s3)o2)s1`: 6620 nM (active); `Cc1cn2c(-c3cn[nH]c3)cnc2c(Nc2ccc(C(=O)N3CCNCC3)cc2F)n1`: 3720 nM (active). For `Nc1ccn([C@@H]2O[C@H](CO)[C@H](O)C2(F)F)c(=O)n1`, the Potency was 20.9 nM (active). Next, `CC[C@@]1(O)C(=O)OCc2c1cc1n(c2=O)Cc2cc3cc(O)ccc3nc2-1`: 66.2 nM (active); `CCCCCCCCCC(=O)N[C@@H](Cc1c[nH]c2ccccc12)C(=O)N[C@H](CC(N)=O)C(=O)N[C@@H](CC(=O)O)C(=O)N[C@@H]1C(=O)NCC(=O)N[C@@H](CCCN)C(=O)N[C@@H](CC(=O)O)C(=O)N[C@H](C)C(=O)N[C@@H](CC(=O)O)C(=O)NCC(=O)N[C@H](CO)C(=O)N[C@@H]([C@@H](C)CC(=O)O)C(=O)N[C@@H](CC(=O)c2ccccc2N)C(=O)O[C@@H]1C`: “inactive”. For `Cn1cncc1[C@@](N)(c1ccc(Cl)cc1)c1ccc2c(c1)c(-c1cccc(Cl)c1)cc(=O)n2C`, the Potency is 332 nM (active).

`CC(C)(O)c1cc2nc(-c3cnc(N)nc3)nc(N3CCOCC3)c2s1`: the Potency was 118 nM (active). As for `Cc1[nH]c2ccccc2c1CCNCc1ccc(C=CC(=O)NO)cc1`, the Potency is 105 nM (active). In the case of `O=C(NCCS(=O)(=O)c1ccc(C(F)(F)F)cn1)c1ccc(Cl)cc1`, the Potency entry was “inactive”. Take `C=CC(=O)Nc1cccc(Oc2nc(Nc3ccc(N4CCN(C)CC4)cc3OC)ncc2Cl)c1`: the Potency was 4.7 nM (active). For the compound `COc1cc(Nc2ncc(F)c(Nc3ccc4c(n3)N(COP(=O)(O)O)C(=O)C(C)(C)O4)n2)cc(OC)c1OC`, the Potency is 662 nM (active). The value for `Nc1nccc(Oc2ccc(NC(=O)c3c[nH]cc(-c4ccc(F)cc4)c3=O)cc2F)c1Cl` was 18700 nM (active). The value for `Nc1ncnc2c1c(-c1cccc(OCc3ccccc3)c1)cn2C1CC(CN2CCCC2)C1` (stereo not given) was 8330 nM (active); that for `COc1cc(=C2C=c3ccccc3=N2)[nH]c1=Cc1[nH]c(C)cc1C` was 2090 nM (active). For `Cc1nc2cnc3ccc(C#Cc4cccnc4)cc3c2n1-c1ccc(C(C)(C)C#N)cc1`, the Potency is 10.5 nM (active). The value for `O=C(Nc1cn[nH]c1-c1nc2ccc(CN3CCOCC3)cc2[nH]1)NC1CC1` was 148 nM (active). Consider `COCCOc1ccc2c(c1)ncn2-c1ccc2cccc(N3CCC(N)CC3)c2n1`, for which the Potency is 132 nM (active). The value for `CC1(C)CC(=O)c2c(C(F)(F)F)nn(-c3ccc(C(N)=O)c(NC4CCC(OC(=O)CN)CC4)c3)c2C1` (stereo not given) was 83.3 nM (active); that for `O=C(c1ccc(Nc2nccc(-c3cc4ccccc4s3)n2)cc1)N1CCC(N2CCCC2)CC1` was 4690 nM (active). The value for `O=C(O)c1ccc2cc(-c3ccc(O)c(C45CC6CC(CC(C6)C4)C5)c3)ccc2c1` was 526 nM (active). For the compound `O=C(Nc1ncc(-c2cc(C(F)F)nn2-c2c(Cl)cccc2Cl)s1)C1CC1`, the Potency is 105 nM (active). On to `COC(=O)C[C@](O)(CCCC(C)(C)O)C(=O)O[C@@H]1C(OC)=C[C@]23CCCN2CCc2cc4c(cc2[C@H]13)OCO4`, for which the Potency result was “inactive”. As for `COc1ccc(C=Cc2cc(OC)c(OC)c(OC)c2)cc1O`, the Potency entry is “inactive”. Turning to `C[C@]1(CO)CN(c2cc(C(=O)Nc3ccc4c(c3)-c3c(c(C(N)=O)nn3-c3ccc(F)cc3)CC4)c(Cl)cn2)C[C@@]1(C)CO`, the Potency is 14800 nM (active). As for `Cc1ccc(C(=O)Nc2cccc(C(F)(F)F)c2)cc1-c1ccc2nc(NCCN3CCOCC3)ncc2c1`, the Potency was 4690 nM (active). Next, `Cc1cc(Nc2cc(CN3CCOCC3)c3nc(C)c(Cc4ccc(Cl)cc4F)n3n2)n[nH]1`: 833 nM (active); `C1Cc2[nH]nc(-c3nn[nH]n3)c2C1`: “inactive”; `COc1cc(C(C)C)c2c(c1)S(=O)(=O)N(COc1cc(=O)n3cccc(OCCN4CCCCC4)c3n1)C2=O`: 2090 nM (active). The value for `CCN(CC)CCNC(=O)c1ccc2nc(-c3ccccc3)c(-c3ccc(CN4CCC(n5c(=O)[nH]c6ccccc65)CC4)cc3)nc2c1` was 590 nM (active); that for `O=C(O)C1(Cc2cccc(Nc3nccs3)n2)CCC(Oc2cccc(Cl)c2F)CC1` (stereo not given) was 52.6 nM (active); that for `N#CCNC(=O)c1ccc(-c2ccnc(Nc3ccc(N4CCOCC4)cc3)n2)cc1` was 5260 nM (active).

`CC(=O)OCCN1C(=O)c2c(C)nc3ccc(S(=O)(=O)N4CCOCC4)cc3c2C1=O`: the Potency entry was “inactive”. Next, `CC(C)c1cnn2c(NCc3ccccc3)cc(N[C@@H](CO)[C@H](O)CO)nc12`: 264 nM (active).
